Here are results for 11 compounds from ChEMBL document CHEMBL3988442, “University of Dundee, Small-Polar-MMV Screening Library” (2021).

Common to all, as to set-up: scale not given: direction of the effect not stated beside the values
Experiment [1] deals with Protein translocase subunit SecA (Escherichia coli (strain K12)) (UniProt P10408). Briefly: Assay to Identify E. coli SecA ATPase Inhibitors. It counts as functional. To be noted: 30 µM.
In experiment [2] the target is T1, Ubiquitin-activating enzyme e1, putative (Leishmania donovani (strain BPK282A1)) (UniProt E9BSI1).
T1 sequence (whole entry): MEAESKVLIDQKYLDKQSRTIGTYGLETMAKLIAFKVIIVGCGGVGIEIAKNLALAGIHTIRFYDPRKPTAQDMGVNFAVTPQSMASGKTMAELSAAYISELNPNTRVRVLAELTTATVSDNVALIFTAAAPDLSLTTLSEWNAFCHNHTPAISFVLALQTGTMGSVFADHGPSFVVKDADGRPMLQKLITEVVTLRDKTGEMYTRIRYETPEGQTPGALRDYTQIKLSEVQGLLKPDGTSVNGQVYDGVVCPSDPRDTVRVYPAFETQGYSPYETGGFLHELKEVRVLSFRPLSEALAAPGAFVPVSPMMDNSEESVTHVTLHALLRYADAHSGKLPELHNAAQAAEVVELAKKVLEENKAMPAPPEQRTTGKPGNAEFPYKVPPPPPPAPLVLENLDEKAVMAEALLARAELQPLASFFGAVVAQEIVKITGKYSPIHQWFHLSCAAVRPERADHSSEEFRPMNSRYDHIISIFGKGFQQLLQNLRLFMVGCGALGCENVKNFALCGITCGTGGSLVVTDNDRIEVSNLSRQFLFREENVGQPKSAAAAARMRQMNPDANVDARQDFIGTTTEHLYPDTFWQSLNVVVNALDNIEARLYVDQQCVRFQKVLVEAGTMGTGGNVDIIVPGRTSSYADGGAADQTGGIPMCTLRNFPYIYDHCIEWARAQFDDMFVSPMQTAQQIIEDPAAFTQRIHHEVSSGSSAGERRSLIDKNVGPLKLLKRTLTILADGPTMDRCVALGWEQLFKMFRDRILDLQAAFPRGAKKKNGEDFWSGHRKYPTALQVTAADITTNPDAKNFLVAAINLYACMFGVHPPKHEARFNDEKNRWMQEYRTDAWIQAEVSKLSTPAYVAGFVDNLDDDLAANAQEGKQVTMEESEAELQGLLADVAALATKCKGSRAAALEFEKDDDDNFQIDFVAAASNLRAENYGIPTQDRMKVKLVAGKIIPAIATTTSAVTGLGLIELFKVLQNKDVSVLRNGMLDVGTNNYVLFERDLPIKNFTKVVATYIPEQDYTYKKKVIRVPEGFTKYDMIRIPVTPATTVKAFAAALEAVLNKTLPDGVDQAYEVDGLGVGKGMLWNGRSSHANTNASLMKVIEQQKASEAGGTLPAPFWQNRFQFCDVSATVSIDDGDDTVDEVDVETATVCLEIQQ
Briefly: Leishmania donovani Ubiquitin Activating Enzyme (LdE1). It counts as functional. To be noted: 30 µM.

The target of experiment [3] is Sialic acid-binding Ig-like lectin 9 (Homo sapiens) (UniProt Q9Y336). Briefly: Hs-Siglec9 ALPHAscreen SOP 20170721. The following applies: 10 µM.
In another experiment the test system is Trypanosoma cruzi. The experiment can be described thus: Trypanosoma cruzi phosphomannomutase and mannose-1-phosphate guanylyltransferase assay. The experiment is classed as functional. The following applies: 10 µM.
In experiment [4] the target is T2, Arginase-2, mitochondrial (Homo sapiens) (UniProt P78540).
T2 sequence (whole entry): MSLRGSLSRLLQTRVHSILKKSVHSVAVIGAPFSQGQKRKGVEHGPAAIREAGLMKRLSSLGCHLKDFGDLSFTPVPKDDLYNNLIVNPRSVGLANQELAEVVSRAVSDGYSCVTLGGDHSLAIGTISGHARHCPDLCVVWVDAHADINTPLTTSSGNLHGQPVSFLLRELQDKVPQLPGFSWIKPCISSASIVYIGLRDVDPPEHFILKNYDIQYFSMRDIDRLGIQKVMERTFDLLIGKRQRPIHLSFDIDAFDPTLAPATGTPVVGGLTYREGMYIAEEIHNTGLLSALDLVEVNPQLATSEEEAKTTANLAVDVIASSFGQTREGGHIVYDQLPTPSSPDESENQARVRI
The experiment can be described thus: in vitro enzyme assay to detect the production of urea directly proportional to the activity of Arginase II. Also: in the data most compounds retested in dose-response had high values. It counts as functional.

Experiment [5] has as its target T3, Proteasome subunit beta (Trypanosoma cruzi) (UniProt O96673).
T3 sequence (whole entry): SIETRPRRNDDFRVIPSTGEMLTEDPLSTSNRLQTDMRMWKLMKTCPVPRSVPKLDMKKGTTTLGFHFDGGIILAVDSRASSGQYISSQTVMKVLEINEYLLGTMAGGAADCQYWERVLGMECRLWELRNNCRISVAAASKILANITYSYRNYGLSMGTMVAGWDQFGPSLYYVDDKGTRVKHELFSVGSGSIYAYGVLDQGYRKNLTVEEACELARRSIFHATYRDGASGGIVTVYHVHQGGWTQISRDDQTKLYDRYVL
Briefly: Trypanosoma cruzi proteasome chymotrypsin-like activity (TcProtChymo) assay. Also: in the data most compounds retested in dose-response had high values. The following applies: 9.37 µM. The experiment is classed as functional.

The subject of a further experiment is N/A. The experiment can be described thus: Trypanosoma cruzi proteasome luciferase counter-screen. It counts as functional. To be noted: 9.37 µM. On the technique in general: The purpose of a counterscreen is to sort out artefacts and off-target activity.
The species named for another experiment is Homo sapiens. Briefly: To identify inhibition of the IFN signalling (Jak-Stat) pathway via expression of an eGFP reporter gene under the control of an IFN-stimulated response element (ISRE) containing MxA promoter. It counts as functional. To be noted: 30 µM. (In a reporter assay the amount or activity of a reporter protein is the signal.)
The target of experiment [6] is T4, Tyrosyl-tRNA synthetase, putative (Trypanosoma cruzi (strain CL Brener)) (UniProt Q4DSP6).
T4 sequence (whole entry): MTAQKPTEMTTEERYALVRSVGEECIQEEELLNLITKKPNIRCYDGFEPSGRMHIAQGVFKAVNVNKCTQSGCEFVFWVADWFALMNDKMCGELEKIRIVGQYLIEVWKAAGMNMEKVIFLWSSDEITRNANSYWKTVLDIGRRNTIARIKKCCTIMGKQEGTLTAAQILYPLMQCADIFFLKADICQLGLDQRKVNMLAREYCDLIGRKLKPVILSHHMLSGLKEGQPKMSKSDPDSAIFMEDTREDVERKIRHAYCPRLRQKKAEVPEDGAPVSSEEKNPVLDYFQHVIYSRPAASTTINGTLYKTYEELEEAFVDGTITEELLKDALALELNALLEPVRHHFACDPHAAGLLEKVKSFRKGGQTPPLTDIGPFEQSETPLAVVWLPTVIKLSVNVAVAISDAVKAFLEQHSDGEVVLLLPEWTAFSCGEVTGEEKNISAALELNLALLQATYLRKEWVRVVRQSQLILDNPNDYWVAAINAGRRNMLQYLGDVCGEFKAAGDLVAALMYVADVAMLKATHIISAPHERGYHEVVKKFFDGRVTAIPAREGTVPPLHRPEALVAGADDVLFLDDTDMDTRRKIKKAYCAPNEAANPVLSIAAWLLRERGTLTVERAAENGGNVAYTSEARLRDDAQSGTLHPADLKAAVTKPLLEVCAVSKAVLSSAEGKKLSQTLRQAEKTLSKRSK
Briefly: Trypanosoma cruzi tyrosyl tRNA synthetase (TcYRS) _High Tyrosine SOP. Also: in the data most compounds retested in dose-response had high values. The following applies: 30 µM. It counts as functional.

Experiment [7] has as its target T4, Tyrosyl-tRNA synthetase, putative (Trypanosoma cruzi (strain CL Brener)). The experiment can be described thus: Trypanosoma cruzi tyrosyl tRNA synthetase (TcYRS) SOP. The experiment is classed as functional. The following applies: 30 µM.
The target of experiment [8] is Chromo domain-containing protein 1 (Saccharomyces cerevisiae (strain ATCC 204508 / S288c) (Baker's yeast)) (UniProt P32657). The experiment can be described thus: ScCHD-1 Enzyme Inhibition Assay. Also: in the data most compounds retested in dose-response had high values. The experiment is classed as functional. To be noted: 30 µM.
Experiment [9] addresses AMP-activated protein kinase, AMPK (Homo sapiens) (UniProt P54646+O43741+P54619+Q9UGJ0+Q9Y478+Q13131+Q9UGI9). The experiment can be described thus: AMP-dependent Kinase enzyme assay. An in vitro enzyme assay that detects ADP turnover that is directly proportional to AMPK activity. This uses naive AMPK that is activated during the assay with MK-8722. The experiment is classed as functional. To be noted: 30 µM.

Structures are written as SMILES. Values joined by “and” are separate entries in the source; they are usually repeats but may differ in a detail not shown here. Equal values may be shown once. For some assays here: Entries with a potency or affinity are not part of this list.

Chromo domain-containing protein 1 (Saccharomyces cerevisiae (strain ATCC 204508 / S288c) (Baker's yeast)), sequence (P32657 whole entry, the tested form may be a part): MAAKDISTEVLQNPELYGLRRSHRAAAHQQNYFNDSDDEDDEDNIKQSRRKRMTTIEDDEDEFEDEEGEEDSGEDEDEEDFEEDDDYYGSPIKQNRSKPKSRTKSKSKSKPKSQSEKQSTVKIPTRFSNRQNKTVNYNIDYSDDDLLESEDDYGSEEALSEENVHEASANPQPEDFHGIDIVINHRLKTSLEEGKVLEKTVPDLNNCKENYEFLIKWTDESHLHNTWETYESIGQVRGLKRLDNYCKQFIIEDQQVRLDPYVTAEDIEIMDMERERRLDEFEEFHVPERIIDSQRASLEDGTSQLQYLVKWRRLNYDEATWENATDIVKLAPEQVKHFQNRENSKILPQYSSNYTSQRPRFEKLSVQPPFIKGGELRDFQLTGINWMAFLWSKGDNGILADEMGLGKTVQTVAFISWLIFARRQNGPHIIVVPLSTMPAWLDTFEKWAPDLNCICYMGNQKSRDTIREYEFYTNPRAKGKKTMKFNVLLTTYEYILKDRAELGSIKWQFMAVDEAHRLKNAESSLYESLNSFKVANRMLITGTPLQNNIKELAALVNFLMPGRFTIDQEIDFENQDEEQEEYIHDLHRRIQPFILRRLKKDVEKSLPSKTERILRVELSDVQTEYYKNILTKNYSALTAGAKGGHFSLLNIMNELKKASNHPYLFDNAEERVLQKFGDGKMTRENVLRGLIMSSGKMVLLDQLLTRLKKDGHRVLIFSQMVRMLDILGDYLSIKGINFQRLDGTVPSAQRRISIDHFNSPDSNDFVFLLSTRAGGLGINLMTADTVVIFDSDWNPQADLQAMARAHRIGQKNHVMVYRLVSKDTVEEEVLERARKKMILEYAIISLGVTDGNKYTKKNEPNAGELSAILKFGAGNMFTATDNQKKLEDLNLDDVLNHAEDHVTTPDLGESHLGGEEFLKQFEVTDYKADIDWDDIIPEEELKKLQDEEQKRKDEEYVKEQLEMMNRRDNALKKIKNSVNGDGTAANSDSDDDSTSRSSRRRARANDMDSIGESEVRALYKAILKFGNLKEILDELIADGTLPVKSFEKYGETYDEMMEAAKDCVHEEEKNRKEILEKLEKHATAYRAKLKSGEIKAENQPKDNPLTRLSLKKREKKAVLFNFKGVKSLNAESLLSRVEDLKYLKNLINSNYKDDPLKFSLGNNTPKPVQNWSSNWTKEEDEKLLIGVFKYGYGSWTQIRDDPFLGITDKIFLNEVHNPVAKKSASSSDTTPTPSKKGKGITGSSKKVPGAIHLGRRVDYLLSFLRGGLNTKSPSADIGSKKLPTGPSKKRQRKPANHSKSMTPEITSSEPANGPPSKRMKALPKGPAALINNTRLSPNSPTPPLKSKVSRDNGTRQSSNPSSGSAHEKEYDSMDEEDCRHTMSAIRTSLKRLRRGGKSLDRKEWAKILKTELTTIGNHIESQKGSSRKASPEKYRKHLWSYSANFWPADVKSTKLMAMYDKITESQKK
Sialic acid-binding Ig-like lectin 9 (Homo sapiens), sequence (Q9Y336 whole entry): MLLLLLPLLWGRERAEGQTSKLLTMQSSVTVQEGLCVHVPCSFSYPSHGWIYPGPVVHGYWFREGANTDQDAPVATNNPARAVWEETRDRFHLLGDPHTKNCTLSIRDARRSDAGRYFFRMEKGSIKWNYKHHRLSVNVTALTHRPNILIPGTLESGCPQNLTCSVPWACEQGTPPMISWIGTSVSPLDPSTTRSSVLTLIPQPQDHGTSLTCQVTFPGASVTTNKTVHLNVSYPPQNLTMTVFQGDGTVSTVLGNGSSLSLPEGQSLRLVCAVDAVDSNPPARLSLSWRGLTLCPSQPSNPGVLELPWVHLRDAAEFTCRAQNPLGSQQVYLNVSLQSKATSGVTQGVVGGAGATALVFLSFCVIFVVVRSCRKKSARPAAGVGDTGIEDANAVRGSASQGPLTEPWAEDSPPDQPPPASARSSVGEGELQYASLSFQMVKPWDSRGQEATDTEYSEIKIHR
Protein translocase subunit SecA (Escherichia coli (strain K12)), sequence (P10408 whole entry): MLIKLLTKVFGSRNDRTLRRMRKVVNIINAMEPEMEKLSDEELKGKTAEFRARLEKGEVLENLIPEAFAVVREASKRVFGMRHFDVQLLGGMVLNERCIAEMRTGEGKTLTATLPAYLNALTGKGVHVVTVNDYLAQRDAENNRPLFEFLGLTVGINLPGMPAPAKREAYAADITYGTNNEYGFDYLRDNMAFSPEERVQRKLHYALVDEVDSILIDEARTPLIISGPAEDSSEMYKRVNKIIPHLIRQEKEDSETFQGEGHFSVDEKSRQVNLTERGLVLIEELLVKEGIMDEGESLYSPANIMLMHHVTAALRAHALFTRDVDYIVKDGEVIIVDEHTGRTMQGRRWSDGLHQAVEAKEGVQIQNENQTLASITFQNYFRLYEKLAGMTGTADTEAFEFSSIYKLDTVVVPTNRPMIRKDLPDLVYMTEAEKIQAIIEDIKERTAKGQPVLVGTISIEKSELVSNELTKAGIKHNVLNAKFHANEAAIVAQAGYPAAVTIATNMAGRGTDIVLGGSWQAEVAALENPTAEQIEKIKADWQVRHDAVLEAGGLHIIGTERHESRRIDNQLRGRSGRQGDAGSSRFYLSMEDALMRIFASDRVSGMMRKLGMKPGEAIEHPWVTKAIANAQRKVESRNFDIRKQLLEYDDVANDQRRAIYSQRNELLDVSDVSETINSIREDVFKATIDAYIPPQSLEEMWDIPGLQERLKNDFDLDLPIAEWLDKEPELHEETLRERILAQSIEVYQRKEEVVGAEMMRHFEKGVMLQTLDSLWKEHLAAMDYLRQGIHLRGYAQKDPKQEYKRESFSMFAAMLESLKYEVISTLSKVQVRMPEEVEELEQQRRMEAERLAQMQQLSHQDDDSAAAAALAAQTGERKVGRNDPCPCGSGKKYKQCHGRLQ

`COc1cccc(-c2noc(C3CCN(Cc4cccs4)C3)n2)c1` (centres undefined): the Percent Effect in experiment [1] was 4.18%; in experiment [2] it was 4%; in experiment [3], -7.16%; in the experiment with Trypanosoma cruzi it was -5.33%; in [4] (33.3 µM), 1.77%; in experiment [5] it was 57.3% and 54.2% and 60.1%. Further, the Percent Effect with N/A was 26.2% and 26.8%; in the experiment listed under Homo sapiens, 16%; in [6], -3.17%; in [7], 7.5%; in experiment [8] it was -23.7%.

For the compound `Cn1ccc(C(=O)NCc2cccc(CN3CCCC3)c2)cc1=O`, the Percent Effect in experiment [1] was -1.76%; in [2] it was 20.8%; in experiment [3], 0.574%; in the experiment on Trypanosoma cruzi, 2.05%; in [4] (33.3 µM), -6.35%; in [5], 19.2% and 18.4% and 34%. In addition, the Percent Effect is 12% and 8.64% in the experiment with N/A; -14.3% in the experiment filed under Homo sapiens; 11.8% in [6]; 30.6% in [7]; -13% in [8].

In the case of `CC(C)c1nnc(NC(=O)NCc2ccc(CO)c(F)c2)s1`, the Percent Effect was -5.17% in [1]; 11.4% in experiment [2]; -2.17% in experiment [9]; -0.945% in [3]; -1.95% in the experiment on Trypanosoma cruzi; 3.66% in experiment [4] (33.3 µM). Moreover, the Percent Effect is 11.8% in experiment [5]; 26.1% in the experiment listed under Homo sapiens; -5.21% in experiment [6]; -2.53% in experiment [7]; -11.2% in experiment [8].

As to `CN(C)c1ccc(C(=O)NCC2(c3ccccc3)CCOCC2)cc1`, the Percent Effect in experiment [1] is -0.155%; in experiment [2], 22.7%; in experiment [3], -5.97%; with Trypanosoma cruzi, 1.38%; in experiment [4] (33.3 µM), -2.21%; in experiment [5], 15.4%. The Percent Effect in the experiment filed under Homo sapiens is 9.64%; in experiment [6], 0%; in [7] it was 15%; in experiment [8], -24.2%.

In the case of `Cc1ccc(NC(=O)C2=CN=S=N2)cc1`, the Percent Effect in [1] was 1.26%; in experiment [2], 17.3%; in experiment [3], -13.9%; with Trypanosoma cruzi, 3.94%; in experiment [4] (33.3 µM), 0%; in experiment [5], 84.2% and 80.5% and 69%. Further, the Percent Effect is 45.6% and 45.1% in the experiment with N/A; 21.4% in the experiment filed under Homo sapiens; 4.23% in experiment [6]; 10% in experiment [7]; -20.4% in [8].

`CN(C)[C@H]1CCCCN(C(=O)CCc2csc(N)n2)C1`: the Percent Effect in experiment [1] is -6.59%; in [2], 2.7%; in experiment [3] it was -1.59%; with Trypanosoma cruzi, 1.46%; in experiment [4] (30 µM), 2.7%; in experiment [4] (33.3 µM), -0.35%. The Percent Effect in experiment [5] is 9.76%; in the experiment filed under Homo sapiens, -5.61%; in experiment [6] it was 3.72%; in experiment [7] it was 7.32%; in [8], 0.286%.

On to `COCc1noc(-c2ccc(N3CCCCC3CO)nc2)n1` (centres undefined), for which the Percent Effect was -2.04% in experiment [1]; -5.41% in [2]; 7.35% in experiment [3]; -0.485% in the experiment on Trypanosoma cruzi; 6.64% in experiment [4] (33.3 µM); 62% and 48.5% and 57.3% in [5]. The Percent Effect with N/A is 26.9%; in the experiment filed under Homo sapiens it was 2.19%; in experiment [6] it was 0.532%; in experiment [7] it was 0%; in [8] it was -0.226%.

Regarding `COc1ccc(-c2ccnc3c2C(=O)CCC3)cc1`, the Percent Effect was 0.627% in [1]; 22.7% in experiment [2]; -8.36% in [3]; 0.789% with Trypanosoma cruzi; 0.885% in experiment [4] (33.3 µM); 78.1% and 77.9% and 84.4% in [5]. For the same compound, the Percent Effect is 54.8% and 45.5% with N/A; 22.2% in the experiment listed under Homo sapiens; 2.12% in [6]; 7.5% in [7]; -22.2% in experiment [8].

`O=C(NCCCN1CCOCC1)c1ccn(-c2ccc3ccccn23)n1`: the Percent Effect was -0.779% in experiment [1]; 6.49% in experiment [2]; 1.13% in experiment [3]; -2.43% with Trypanosoma cruzi; -4.05% in experiment [4] (33.3 µM); 30.3% and 30.6% and 42.5% in [5]. Moreover, the Percent Effect in the experiment on N/A is 15% and 12%; in the experiment listed under Homo sapiens it was 5.6%; in experiment [6], 8.95%; in experiment [7], 7.69%; in experiment [8], 1.74%.

Regarding `CS(=O)(=O)c1ccc(NC(=O)NCc2ccc3c(c2)CCC3)cn1`, the Percent Effect in experiment [1] was -2.45%; in experiment [2], 0%; in experiment [3] it was -3.31%; with Trypanosoma cruzi it was 4.04%; in [4] (33.3 µM), -38.9%; in [5], -6.06%. Besides, the Percent Effect in the experiment filed under Homo sapiens is 4.37%; in experiment [6], 5.26%; in experiment [7], 8.43%; in experiment [8] it was -1.11%.

Take `CCNC(=O)c1ccnc(NCC2COc3cc(OC)ccc3C2)c1` (centres undefined): the Percent Effect in [1] was -6.93%; in [2], 5.41%; in [3] it was 2.93%; in the experiment on Trypanosoma cruzi it was -3.78%; in experiment [4] (30 µM) it was 0.54%; in experiment [4] (33.3 µM), -1.05%. Besides, the Percent Effect is 23.6% in experiment [5]; 24.8% in the experiment listed under Homo sapiens; 2.66% in experiment [6]; 7.32% in experiment [7]; -4.55% in [8].
